Consider 26 molecules from PubChem BioAssay AID504848 (National Center for Advancing Translational Sciences (NCATS), 2011).

The campaign covered roughly 2,300 compounds. About 1,400 (61%) were called active. Not shown: some 29% with an inconclusive outcome. So high a share suggests a set chosen from earlier hits. The list shows a part of the results. Unmarked numbers belong to inactive results. Calls follow the shape of the dose curve; as a rule, active = well fitted inhibition curve with a large enough effect; inconclusive = small, poorly fitted or top-dose-only effect, or effect the other way; inactive = no such curve, though single readings can be large or run the other way.
% is scaled to controls: 0 for no effect and ±100 for the full control effect; potency is read from the fitted curve at half-maximal effect.

The experiment can be described thus: Confirmation screen for delayed death inhibitors of the malarial parasite plastid, 96 hour incubation. Also: nearly all actives have a fitted effect of over 60% in size. To be noted: P. falciparum luciferase growth in erythrocytes; series mostly up to 28.7 µM; activity change, negative = inhibition: at the top concentration. The procedure, abridged: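 Erythrocytes infected with luciferase-expressing P. falciparum (2% hematocrit, 0.1% parasitemia final) in RPMI 1640 with 0.5% Albumax, exposed to compounds 96 h at 37 C, 5% CO2. Growth inhibition read as decreased luciferase luminescence.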
With `COc1ccc(N2C(=O)C3C(C2=O)C(C(=O)c2ccc(Cl)cc2)N2CCCC32)cc1` (stereo unspecified), the “activity change, negative = inhibition” value is -33.2%.

Regarding `O=C(c1cccc(Cl)c1)c1nn(-c2ccccc2)c(=O)cc1C(F)(F)F`, the Potency is 6.31 µM (active).

Take `COCCN(C(=O)CCCC(=O)Nc1ccccn1)C(C(=O)NC1CCCCC1)c1ccc(C)cc1` (stereo unspecified): the Potency is 10 µM (active).

Consider `Cc1cccc(C2Nc3ccccc3C(=O)N2c2ccccc2)n1` (stereo unspecified), for which the “activity change, negative = inhibition” value is -14.4%.

On to `CSc1ncccc1C(=O)NC1CC(C)(C)Cc2c1cnn2-c1ccccc1C` (stereo unspecified), for which the Potency was 11.2 µM (active).

For the molecule `O=C(C1CCC(=O)N1Cc1ccccc1Cl)N1CCN(c2cccc(Cl)c2)CC1` (stereo unspecified), the Potency is 11.2 µM (active).

Consider `CCOc1cc(/C=C2\COc3ccccc3C2=O)ccc1OCC(=O)N(C)C`, for which the Potency is 12.6 µM (active).

Regarding `CC1CCN(CCc2nc3cc(NS(=O)(=O)c4ccc(F)cc4)ccc3n2C)CC1`, the Potency was 12.6 µM (active).

For the molecule `ClC(/C=N/n1cnnc1)=C/c1ccccc1`, the Potency is 10 µM (active).

With `CCCc1cc(NCc2ccccn2)n2nc(C)c(-c3ccccc3)c2n1`, the Potency was 3.55 µM (active).

Consider `CN1C(=O)Cc2cc(S(=O)(=O)N3CCN(c4cccc(C(F)(F)F)c4)CC3)ccc21`, for which the Potency was 12.6 µM (active).

As to `CCCOc1cc(NCc2ccccc2)c2ncn(C(C)C)c2c1`, the Potency is 2.82 µM (active).

For `CN(C)C1(CNC(=O)C2CCC(=O)N(Cc3ccc(Cl)cc3)C2)CCCCC1` (stereo unspecified), the Potency was 5.62 µM (active).

For the molecule `Cc1c(C(=O)C(=O)N2CCCc3ccccc32)c2ccccc2n1C`, the Potency was 12.6 µM (active).

On to `CC(=O)c1cccc(Oc2cc(NN3CCCCC3)c([N+](=O)[O-])cc2[N+](=O)[O-])c1`, for which the Potency is 11.2 µM (active).

Regarding `COCCn1c(=NC(=O)/C=C/c2ccccc2)sc2cc(NC(C)=O)ccc21`, the Potency was 7.94 µM (active).

Turning to `COCCNC(=O)c1cccc(OC2CCN(Cc3cccc(SC)c3)CC2)c1`, the Potency is 12.6 µM (active).

As to `CC1=NCCN1CCNC(=O)Nc1ccc(F)cc1`, the “activity change, negative = inhibition” value was -7.96%.

Consider `CC(NC(=O)c1ccc([N+](=O)[O-])o1)C12CC3CC(CC(C3)C1)C2` (stereo unspecified), for which the Potency is 6.31 µM (active).

With `CCC1OC(=O)C[C@@H](O)[C@H](C)[C@@H](OC2OC(C)CC(N(C)C)C2O)[C@@H](CC=O)C[C@@H](C)C(=O)/C=C/[C@]2(C)OC2C1C` (stereo partly specified), the Potency was 1.78 µM (active).

In the case of `Cc1ccccc1-n1c(SCC(=O)c2c(N)n(C3CC3)c(=O)[nH]c2=O)nnc1N1CCOCC1`, the Potency is 7.94 µM (active).

On to `CCOc1ccccc1CN1CCN(Cc2ccc3cccc(OC)c3n2)CC1CCO` (stereo unspecified), for which the Potency was 12.6 µM (active).

Turning to `COc1ccc(-c2cc(C)no2)cc1S(=O)(=O)Nc1cccc(CN2CCCC2)c1`, the Potency was 12.6 µM (active).

As for `Fc1ccc(CSc2nncn2NCc2ccc3c(c2)OCO3)cc1`, the “activity change, negative = inhibition” value is -15.7%.

Regarding `Cc1csc(NC(=O)Cc2coc3cc(C)c(C(C)C)cc23)n1`, the Potency was 12.6 µM (active).

Take `Cc1ccc(CCNC(=O)C2CCN(S(=O)(=O)c3ccc4c(c3)NC(=O)CO4)CC2)cc1`: the Potency is 10 µM (active).
